Sampled rows, rich in hits. Any-hit rate of the full collection: about 5.7%.
NPSR antagonist – antagonists of human neuropeptide S receptor cAMP signaling; Potency, µM (doses to about 38.3 µM), for the others: top-dose activity change, negative = inhibition, hits mostly inhibitors; AID 1461; Q6W5P4; 1% of 220,000 active; CHO-NPSR cells, cAMP TR-FRET, antagonist mode; note: nearly all actives have a fitted effect of over 50% in size
B2AR arrestin – beta2AR (human) beta-arrestin recruitment activity | AID 492947 | 0.02% of 330,000 active | beta-arrestin recruitment to beta2AR, cell-based reporter | P07550 | Potency, µM (top dose mostly 46.1 µM), inactives show at the highest dose activation, most hits filed as activators;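 note: 0% = DMSO controls and full agonism = EC100 isoproterenol or metaproterenol; nearly all actives have a fitted effect of over 65% in size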
Target sequence (P07550 whole entry, looked up): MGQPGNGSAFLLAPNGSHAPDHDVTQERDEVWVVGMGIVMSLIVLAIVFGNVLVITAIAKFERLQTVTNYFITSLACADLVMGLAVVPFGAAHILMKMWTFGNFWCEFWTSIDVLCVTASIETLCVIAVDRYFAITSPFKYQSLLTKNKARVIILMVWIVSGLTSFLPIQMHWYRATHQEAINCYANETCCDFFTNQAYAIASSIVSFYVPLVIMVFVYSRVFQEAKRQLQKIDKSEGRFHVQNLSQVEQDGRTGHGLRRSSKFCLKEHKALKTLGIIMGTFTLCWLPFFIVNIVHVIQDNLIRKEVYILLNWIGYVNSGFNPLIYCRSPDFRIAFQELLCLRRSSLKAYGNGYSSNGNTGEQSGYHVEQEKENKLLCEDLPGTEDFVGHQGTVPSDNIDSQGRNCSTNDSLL
RORgamma inh – inhibitors of mouse ROR gamma transcriptional activity | Potency, µM (highest dose often 53.6 µM), for the others: top-dose activity change, negative = inhibition, actives largely listed as inhibitors | Drosophila S2 Gal4-RORgamma UAS-luciferase reporter, 20 h | P51450 | 5.4% of 310,000 active; note: nearly all actives have a fitted effect of over 60% in size
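ROR gamma transcriptional activity was tracked as Gal4-UAS luciferase output in stably transfected Drosophila Schneider cells, with compound added 1 hr before 700 uM copper sulfate induction and a 20 hr ambient-temperature incubation.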
Gal4-VP16 FLuc – inhibits Gal4-VP16 luciferase reporter, ROR gamma counter-screen | Potency, µM (series often up to 53.6 µM), inactives show at the top dose activity, negative = inhibition, most hits filed as inhibitors | Drosophila S2 Gal4-VP16 UAS-luciferase, luminescence, 20 h | AID 2546 | 3.5% of 310,000 active;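 note: Gal4-VP16 expression switched on by copper sulfate through the metallothionein promoter; nearly all actives have a fitted effect of over 50% in size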
Numbers without * were called inactive; [ ] = remark or other dose. Calls come from the whole dose curve; as a rule, active = well fitted curve in the direction sought with a large enough effect; inconclusive = small, poorly fitted or top-dose-only effect, or another doubt; inactive = no such curve, though single readings can be large; an effect the other way counts as inactive or inconclusive. Unless noted, % is set by controls: 0 for no effect and ±100 for the full control effect; potency is the fitted concentration of half-maximal effect.

Results for O=C(CCCCCn1c(=S)[nH]c2cc3c(cc2c1=O)OCO3)N1CCN(c2ccccc2)CC1 ?
B2AR arrestin: -0.9%; RORgamma inh: inconclusive; Gal4-VP16 FLuc: -6.9%

Results for Cc1ccc(NC(=S)NNC(=O)c2c(Cl)c(C)nn2C)cc1 ?
NPSR antagonist: 4.2%; B2AR arrestin: 5.2%; RORgamma inh: 3.98µM*; Gal4-VP16 FLuc: inconclusive

Results for N#CC1=C(c2ccccc2)/C(=C/c2ccccc2)OC1=O ?
NPSR antagonist: 2.51µM*; B2AR arrestin: -0.4%; RORgamma inh: 3.55µM*; Gal4-VP16 FLuc: 2.24µM*

Results for CCCCSCc1nc2ccccn2c1Br ?
NPSR antagonist: -9.9%; B2AR arrestin: -0.2%; RORgamma inh: 11.2µM*; Gal4-VP16 FLuc: -5.3%

Results for Cc1ccc(Cn2c(C3CCCN3c3nc(C)cs3)nc3cc(C(F)(F)F)ccc32)cc1 (stereo not given) ?
B2AR arrestin: 0.5%; RORgamma inh: 3.55µM*; Gal4-VP16 FLuc: inconclusive

Results for Cc1ccc(-c2cn(-c3ccccc3F)c(=S)[nH]2)cc1 ?
B2AR arrestin: -1.0%; RORgamma inh: 1.78µM*; Gal4-VP16 FLuc: 7.08µM*

How did COc1cccc(-c2nc(N(C)Cc3ccco3)c3ccccc3n2)c1 do in these assays?
RORgamma inh: 12.3%; Gal4-VP16 FLuc: 3.7%

Results for CC1CC(C)(C)Nc2ccc(OC(=O)c3ccco3)cc21 (stereo not given) ?
NPSR antagonist: inconclusive; B2AR arrestin: -0.8%; RORgamma inh: 5.01µM*; Gal4-VP16 FLuc: 2.51µM*

How did Cc1ccc(-c2noc(CCCC(=O)Nc3cccnc3)n2)cc1 do in these assays?
NPSR antagonist: 3.4%[46.1 µM]; B2AR arrestin: 0.0%; RORgamma inh: 0.562µM*; Gal4-VP16 FLuc: 3.16µM*

Results for COc1ccc(/C=N/NC(=O)c2cccc([N+](=O)[O-])c2)cc1O ?
NPSR antagonist: -7.1%; B2AR arrestin: -1.0%; RORgamma inh: -21.0%; Gal4-VP16 FLuc: inconclusive

Results for Cc1noc(C)c1-c1ccc2ncnc(NCc3ccc(C(F)(F)F)o3)c2c1 ?
RORgamma inh: inconclusive; Gal4-VP16 FLuc: 15.3%

How did Cn1nnnc1SCC(=O)Nc1nc(-c2ccccc2)c(-c2ccccc2)o1 do in these assays?
NPSR antagonist: -9.8%[46.1 µM]; B2AR arrestin: -0.4%; RORgamma inh: 10µM*; Gal4-VP16 FLuc: inconclusive

What do the screens show for `O=C1/C(=C/c2ccc(F)cc2)SC(=S)N1CC(=O)N1CCCCC1c1cccnc1` (stereo not given)?
B2AR arrestin: -0.4%; RORgamma inh: 1.9%; Gal4-VP16 FLuc: 3.9%

What do the screens show for `CCC1(C)Cc2c(sc3nc(SC)nc(NCCN(C)C)c23)CO1` (stereo not given)?
NPSR antagonist: 22.6%[46.1 µM]; B2AR arrestin: 0.1%; RORgamma inh: 9.5%; Gal4-VP16 FLuc: 14.3%[0.365 µM]

Results for COc1cc(-c2nc(-c3ccccc3)c(-c3ccc(F)cc3)[nH]2)cc2c1OCO2 ?
NPSR antagonist: inconclusive; B2AR arrestin: 3.1%; RORgamma inh: -1.5%; Gal4-VP16 FLuc: -4.5%

Results for CCCCC(C(=O)OCC)C(N)Cc1ccc(F)cc1 (stereo not given) ?
NPSR antagonist: -14.4%; B2AR arrestin: 4.0%; RORgamma inh: -3.9%; Gal4-VP16 FLuc: -7.5%

Results for Cc1cc(C)n(CCC(=O)Nc2ccc3c(c2)OCCO3)n1 ?
B2AR arrestin: -0.5%; RORgamma inh: 8.9%; Gal4-VP16 FLuc: 2.5%

How did O=C(CC1Oc2ccccc2NC1=O)NCc1ccccc1 (stereo not given) do in these assays?
NPSR antagonist: 6.5%[46.1 µM]; B2AR arrestin: 0.1%; RORgamma inh: -9.9%; Gal4-VP16 FLuc: -16.1%

What do the screens show for `CC(C)C[C@@H](CC(=O)N[C@@H](CCCN)CC(=O)N[C@@H]1CCNC[C@H]1C(=O)N[C@H](CC(=O)N[C@@H](CCC(=O)O)CC(=O)O)CC(C)C)NC(=O)[C@@H]1CCCC[C@H]1N`?
RORgamma inh: 8.0%; Gal4-VP16 FLuc: -2.4%

How did CCOC(=O)c1c(-c2ccc(C)o2)csc1NC(=O)CSc1nnc(C)s1 do in these assays?
NPSR antagonist: inconclusive; B2AR arrestin: 0.4%; RORgamma inh: inconclusive; Gal4-VP16 FLuc: inconclusive

Results for Cc1nc2ccccc2n1C1CCN(C(=O)Nc2ccccc2)CC1 ?
NPSR antagonist: -3.1%; B2AR arrestin: -0.2%; RORgamma inh: 15.1%; Gal4-VP16 FLuc: 12.0%

How did CCCn1c(C(C)Nc2nc(-c3ccc(OC)cc3)cs2)nc2ccccc21 (stereo not given) do in these assays?
B2AR arrestin: -0.3%; RORgamma inh: 7.94µM*; Gal4-VP16 FLuc: inconclusive

How did CC(C)C(NC(=O)C(NC(=O)C1OC2OC(C)(C)OC2C2OC(C)(C)OC12)C(C)C)C(=O)O (stereo not given) do in these assays?
NPSR antagonist: -16.7%; B2AR arrestin: -0.6%; RORgamma inh: 9.7%; Gal4-VP16 FLuc: 2.4%

Results for O=C(COc1ccccc1)NNc1nc2c(F)cc(F)cc2s1 ?
NPSR antagonist: 2.5%; B2AR arrestin: -0.2%; RORgamma inh: 12.6µM*; Gal4-VP16 FLuc: 0.5%

How did Cn1c(O)c(N=NC(=O)c2ccco2)c2ccccc21 do in these assays?
NPSR antagonist: -40.3%; B2AR arrestin: -0.3%; RORgamma inh: inconclusive; Gal4-VP16 FLuc: inconclusive

What do the screens show for `C/C(=N\NC(=S)Nc1c(C)cccc1C)c1cc2ccccc2o1`?
NPSR antagonist: -19.1%; B2AR arrestin: 1.7%; RORgamma inh: 1µM*; Gal4-VP16 FLuc: 7.08µM*

Results for COc1ccc(C2CC(C(F)(F)F)n3nc(C(=O)NCc4c(C)nn(C)c4C)c(Cl)c3N2)cc1 (stereo not given) ?
NPSR antagonist: -14.6%[46.1 µM]; B2AR arrestin: 4.3%; RORgamma inh: -3.0%; Gal4-VP16 FLuc: 22.4µM*

What do the screens show for `Cc1nn(C)c(C(=O)NNC(=S)NCC(C)C)c1Cl`?
NPSR antagonist: -1.7%; B2AR arrestin: -1.6%; RORgamma inh: 3.16µM*; Gal4-VP16 FLuc: -19.1%

How did O=C1NCCCC2c3cc(O)c4ccccc4c3OC12N1CCCCC1 (stereo not given) do in these assays?
NPSR antagonist: -27.8%[46.1 µM]; B2AR arrestin: 0.2%; RORgamma inh: 10µM*; Gal4-VP16 FLuc: inconclusive

What do the screens show for `CC(C)(Oc1ccc(C2CCCc3ccccc32)cc1)C(=O)O` (stereo not given)?
RORgamma inh: 12.8%; Gal4-VP16 FLuc: 3.0%

How did O=C(Nc1nc2ccccc2n1CCN1CCOCC1)c1ccccc1 do in these assays?
B2AR arrestin: -1.6%; RORgamma inh: 2.82µM*; Gal4-VP16 FLuc: 3.55µM*

Results for Cc1cccc(-c2nsc(SCC(=O)Nc3nccs3)n2)c1 ?
NPSR antagonist: -4.2%[46.1 µM]; B2AR arrestin: 0.1%; RORgamma inh: 11.2µM*; Gal4-VP16 FLuc: -14.3%

How did O=C(Oc1ccc(Cl)c2cccnc12)N1CCOCC1 do in these assays?
NPSR antagonist: -4.0%[46.1 µM]; B2AR arrestin: -0.8%; RORgamma inh: -14.8%; Gal4-VP16 FLuc: -3.1%

How did CC(=O)[C@H]1CC[C@H]2[C@@H]3C=CC4=CC(=O)CC[C@@]4(C)[C@H]3CC[C@]12C do in these assays?
RORgamma inh: 7.1%[2.98 µM]; Gal4-VP16 FLuc: 6.9%[17 µM]

What do the screens show for `Cc1ccc(C)c(N=Nc2nc3ccccc3n2C)c1`?
NPSR antagonist: -24.0%[46.1 µM]; B2AR arrestin: -0.3%; RORgamma inh: 3.16µM*; Gal4-VP16 FLuc: 8.91µM*

How did CCC1(C)Cc2nc3[nH]c(=S)n(-c4ccccc4C)c(=O)c3cc2CO1 (stereo not given) do in these assays?
NPSR antagonist: -28.8%; B2AR arrestin: -0.4%; RORgamma inh: 6.31µM*; Gal4-VP16 FLuc: 10µM*

What do the screens show for `COc1ccc(O[C@H]2C=C[C@@H](c3ccccc3)O[C@H]2COC(=O)CC/C(C)=N\O[C@@H](C)c2cc(-c3c(C)cc(C)cc3C)no2)cc1`?
RORgamma inh: 13.7%[10 µM]; Gal4-VP16 FLuc: 2.8%[10 µM]

How did N#Cc1ncc(Cl)c2ccccc12 do in these assays?
NPSR antagonist: -23.8%; B2AR arrestin: 0.0%; RORgamma inh: 3.2%; Gal4-VP16 FLuc: 5.7%

Screening results from PubChem.
